# Laboratory results as given in the supplement of paper PMC4723716.
# Whole data set: some 3,600 compounds, median “viability index relative to DMSO control” near 0.81, cut for the lowest 2% near 0.13. Shown is part of a subset that was picked to be rich in the lowest values.
# Test system: Plasmodium falciparum NF54 stage V gametocytes
# Assay: viability index relative to DMSO control (fraction); higher = less gametocyte killing
# Conditions: 1.25 µM, incubation time: 72 h
# 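Note: Saponin-lysis sexual stage assay in serum-free medium: MitoTracker Red CMXRos staining plus saponin, high-content imaging, particle count per well divided by plate mean of DMSO wells.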
row,Compound,viability index
1,Oc1ccccc1C=Nc1ccccc1[Te]c1ccccc1N=Cc1ccccc1O,0.0513
2,OC1(c2ccc(Cl)c(C(F)(F)F)c2)CCN(CCOC2c3ccccc3CSc3ccc(Cl)cc32)CC1 (stereo not given),0.589
3,NC(=O)CN1CC(O)CC1=O (stereo not given),0.0308
4,CC(C)N1CC=C(c2c[nH]c3ccccc23)CC1,0.887
5,N#CC1=C(N)Oc2c(c(=O)oc3ccccc23)C1c1ccoc1 (stereo not given),1.08
6,O=C(Cn1c2ccccc2c(=O)c2ccccc21)Nc1ccc(Cl)cc1C(=O)c1ccccc1,0.781
7,COc1ccc(-c2ccc(C=C3C(=O)NC(=S)NC3=O)o2)cc1Cl,0.866
8,CC(C)NC(=O)c1cn(Cc2ccccc2)cc(C(=O)NCCc2nc3ccccc3[nH]2)c1=O,0.942
9,Cc1ccc(-n2c(C)c(C(=O)c3ccccc3)c3cc(O)ccc32)cc1,1.24
10,C=CC1CN2CCC1CC2C(OC(=O)c1ccco1)c1ccnc2ccccc12 (stereo not given),0.46
11,C=CC1CN2CCC1C(C(O)c1ccnc3ccc(OC)cc13)C2 (stereo not given),0.411
12,Cc1c2ccccc2c(C)c2ccccc12,1.04
13,CN1CCN(c2ccc(NC(=O)Oc3ccccc3)cc2)CC1,0.798
14,O=c1cccc2n1CC1CC2CN(Cc2cccc(O)c2)C1 (stereo not given),0.898
15,COc1ccc(CC2NCC(O)C2OC(C)=O)cc1 (stereo not given),0
